Assay results: PubChem BioAssay (NCI)
About 79,000 compounds went through this panel and 15% of them were active in at least one assay; those are over-represented in the sample as a whole. A number with no mark means an inactive call. Calls of active or inactive are those of the source. Rule as the data show it: active = growth inhibition above about 70%; inactive = the rest.

Experiments:
[1] = NCI Yeast Anticancer Drug Screen. Data for the rad50 strain (AID 155);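 also: 0% = growth of vehicle-only cultures of the same strain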; settings: S. cerevisiae rad50 strain growth inhibition, stronger effect = higher value
In short: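 Growth of the mutant yeast was measured after compound exposure and referenced to vehicle-treated cultures.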

[2] = NCI Yeast Anticancer Drug Screen. Data for the mec2-1 strain (AID 157); settings: S. cerevisiae mec2-1 strain, stronger effect = higher value
In short: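 Mutant yeast (mec2-1) grown with compound; growth inhibition relative to vehicle control reported.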

[3] = NCI Yeast Anticancer Drug Screen. Data for the sgs1 mgt1 strain (AID 161);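 also: 0% = growth of cultures given vehicle only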; settings: S. cerevisiae sgs1 mgt1 strain, stronger effect = higher value
In short: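 Yeast cells carrying a defined DNA-repair defect were exposed to test compounds. Growth inhibition was measured relative to vehicle-treated controls.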

[4] = NCI Yeast Anticancer Drug Screen. Data for the cln2 rad14 strain (AID 165);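 also: 0% = growth equal to vehicle treated cultures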; settings: S. cerevisiae cln2 rad14 strain, stronger effect = higher value
In short: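 Readout is yeast growth inhibition versus vehicle-treated controls, using a strain with cln2 and rad14 alterations exposed to compound.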

[5] = NCI Yeast Anticancer Drug Screen. Data for the bub3 strain (AID 167); settings: S. cerevisiae bub3 mutant strain, stronger effect = higher value
In short: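 Whole-cell yeast assay. The mutant strain was incubated with compounds, and growth inhibition was determined by comparison with vehicle-treated cells.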

[6] = NCI Yeast Anticancer Drug Screen. Data for the mlh1 rad18 strain (AID 175); settings: S. cerevisiae mlh1 rad18 strain growth inhibition, stronger effect = higher value
In short: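 Genetically defined yeast (DNA repair-deficient) exposed to compounds; growth inhibition determined relative to vehicle.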

[7] = at 5.0 µM (retest, dose inferred, filed as 0.5)
[8] = at 50.0 µM (retest, dose inferred, filed as 5.0)

SMILES | growth inhibition [1, 7] | growth inhibition [1, 8] | growth inhibition ([1]; at 50.0 µM) | growth inhibition [2, 7] | growth inhibition [2, 8] | growth inhibition ([2]; at 50.0 µM) | growth inhibition [3, 7] | growth inhibition [3, 8] | growth inhibition ([3]; at 50.0 µM) | growth inhibition [4, 7] | growth inhibition [4, 8] | growth inhibition ([4]; at 50.0 µM) | growth inhibition [5, 7] | growth inhibition [5, 8] | growth inhibition ([5]; at 50.0 µM) | growth inhibition [6, 7] | growth inhibition [6, 8] | growth inhibition ([6]; at 50.0 µM)
Cc1cc(N/N=C/c2cccc3ccccc23)c2cc3c(cc2n1)OCO3 | 7% | 72% (active) | 99.2% (active) | 2% | 79% (active) | 99% (active) | 27% | 72% (active) | 99.1% (active) | -6% | 56% | 97.8% (active) | -3% | 75% (active) | 99.2% (active) | 20% | 91% (active) | 98.5% (active)
CCc1cc2c([nH]c3ccccc32)c(C)c1CCN(C)C | -1% | 23% | 35.1% | 4% | 23% | 3.65% | 3% | 46% | 1.45% | -11% | 24% | -14.6% | -9% | -5% | 12.6% | -5% | 43% | 69.8%
O=C(O)c1c(Cl)c(Cl)c(Cl)c(Cl)c1-c1c2cc(I)c(=O)c(I)c-2oc2c(I)c(O)c(I)cc12 | 75% (active) | 98% (active) | 91.3% (active) | 99% (active) | 99% (active) | 92.1% (active) | 82% (active) | 98% (active) | 91.6% (active) | 98% (active) | 97% (active) | 90.2% (active) | 98% (active) | 98% (active) | 91.4% (active) | 97% (active) | 97% (active) | 91.2% (active)
N#CSc1cc(SC#N)c2ccccc2c1N | 0% | -3% | 70.2% (active) | -2% | -12% | 62.9% | 3% | -9% | 57.9% | 1% | -27% | -1.2% | 19% | 28% | 81% (active) | 8% | -2% | 63.5%
CC(=O)OCc1ccc(O)c2ncccc12 | -127% | 74% (active) | 95.7% (active) | -49% | 83% (active) | 94% (active) | -51% | 45% | 54.2% | -44% | 75% (active) | 41% | -56% | 74% (active) | 67.1% | -103% | 54% | 55%
O=C(Nc1ccc(S(=O)(=O)NC2CCCCC2)cc1)OC1CCCCC1 | 14% | 95% (active) | 92.9% (active) | 30% | 98% (active) | 93.4% (active) | 66% | 92% (active) | 94.3% (active) | -10% | 93% (active) | 93.7% (active) | 10% | 95% (active) | 92.3% (active) | 11% | 95% (active) | 94% (active)
CC#Cc1cc2c(cc1O)CC[C@@H]1[C@@H]2CC[C@]2(C)[C@@H](O)CC[C@@H]12 | 39% | 99% (active) | 84.7% (active) | 22% | 100% (active) | 90.3% (active) | 24% | 99% (active) | 88.5% (active) | 20% | 99% (active) | 72.4% (active) | 26% | 99% (active) | 87.7% (active) | 29% | 99% (active) | 93.3% (active)
N#CCC1CC(=O)c2[nH]c3ccccc3c2C1 (configuration not stated) | -157% | -137% | 8.85% | -49% | -54% | 7.7% | -64% | -63% | 10% | -54% | -74% | 28% | -62% | -70% | -15.9% | -123% | -121% | 10.4%
CCN(CC)CC(O)CNc1ccc(C)c2sc3ccccc3c(=O)c12 (configuration not stated) | 12% | 99% (active) | 99.8% (active) | 7% | 99% (active) | 99.8% (active) | 28% | 100% (active) | 95.2% (active) | 12% | 99% (active) | 99.5% (active) | 10% | 99% (active) | 99.5% (active) | 14% | 99% (active) | 99.8% (active)
